From PubChem BioAssay (Tox21)
Inconclusive results are not listed. The source made the active and inactive calls. Unless noted, the call rests on the fitted dose curve.

Experiments:
[1] = Nuclear factor erythroid 2-related factor 2/antioxidant responsive element (Nrf2/ARE) small molecule agonists: qHTS cell viability counter screen in human keratinocytes (AID 1919968; active means well fitted curve in the direction sought with a large enough effect in the repeat runs; an effect the other way counts as inactive or inconclusive; further: nearly all actives have a fitted effect of over 55% in size; further: potency means the concentration at half of the fitted maximal effect)
In short: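 After a 5 h attachment period, ARE-reporter keratinocytes were dosed with compounds in DMSO and then cultured 23 h at 37 C. Cell viability came from CellTiter-Fluor signal read after a further 1 h.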

[2] = Nuclear factor erythroid 2-related factor 2/antioxidant responsive element (Nrf2/ARE) small molecule agonists: luciferase reporter gene qHTS assay in human keratinocytes (AID 1919969); further: nearly all actives have a fitted effect of over 35% in size; further: potency means the concentration at half of the fitted maximal effect
[3] = molecular target: Gonadotropin-releasing hormone receptor (Homo sapiens) (UniProt P30968); test: Human gonadotropin-releasing hormone receptor (GnRHR) small molecule agonists, calcium flux assay in GnRHR-HEK293 cells (AID 1920063); further: nearly all actives have a fitted effect of over 35% in size
In short: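 We seeded human GnRHR-expressing HEK293 cells for 18 hours, loaded them with calcium dye for an hour at 37 C, added test compounds, and recorded fluorescence intensity kinetically for three minutes.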

[4] = molecular target: KiSS-1 receptor (Homo sapiens) (UniProt Q969F8); test: Human kisspeptin (KISS1R) small molecule agonists, calcium flux assay in KISS1R-HEK293 cells (AID 1920064; active means well fitted curve in the direction sought with a large enough effect in the repeat runs; an effect the other way counts as inactive or inconclusive)
In short: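 Kinetic calcium assay, 1 s sampling over 3 min at Ex/Em 480/540, in HEK293 cells engineered with human KISS1R; compounds delivered in DMSO after 1 h dye loading.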

[5] = G protein-coupled receptor (GPCR) small molecule agonists, calcium flux assay: HEK293 wild type cell line counter screen (AID 1920065)
In short: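 Calcium-sensitive dye, loaded 1 h at 37 C into cells cultured 18 h, reports compound-evoked calcium release as fluorescence (Ex/Em 480/540), measured over 3 min. Agonist mode; 15-point titrations, triplicate.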

[6] = p53 small molecule agonists, cell-based qHTS assay with human liver microsomes (AID 1963577)
In short: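 p53RE-bla cells, 4,000/well, compound added after 5 h, with human liver microsomes 0.5 mg/mL and NADPH 0.5 mg/mL final; 16 h at 37 C, then LiveBLAzer 2 h RT, fluorescence.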

[7] = p53 small molecule agonists, cell-based qHTS assay with rat liver microsomes (AID 1963578)
In short: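 p53RE-bla cells, 4,000/well, pre-incubated 5 h, then given compounds plus rat liver microsomes (0.5 mg/mL final) and NADPH (0.5 mg/mL final). Incubation 16 h at 37 C; beta-lactamase reporter read by LiveBLAzer fluorescence after 2 h at room temperature.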

[8] = p53 small molecule agonists, cell-based qHTS assay with rat liver microsomes: qHTS cell viability counter screen (AID 1963580); further: nearly all actives have a fitted effect of over 45% in size
In short: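 In HCT-116 cells carrying a p53 response element-bla reporter, compounds were metabolically activated in situ by rat liver microsomes with NADPH over 16 h. Cell ATP content then served as the cytotoxicity measure.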

[9] = p53 small molecule agonists, cell-based qHTS assay: qHTS cell viability counter screen (AID 1963581); further: nearly all actives have a fitted effect of over 45% in size
In short: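 Following 5 h attachment, HCT-116 p53RE-bla cells took up compound for 16 h at 37 C; the reporter was read with B/G FRET substrate (2 h RT), and viability then via CellTiter-Glo ATP luminescence.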

[10] = p53 small molecule agonists, cell-based qHTS assay (AID 1963582; active means well fitted activation curve with a large enough effect in the signal ratio in the repeat runs, not every such curve was filed as active; the % refers to the signal ratio)
In short: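 In this cell-based concentration-response screen, a p53 response element drives beta-lactamase; cells received DMSO-borne compounds after 5 h culture and were incubated a further 16 h before FRET substrate development.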

[11] = molecular target: 5-hydroxytryptamine receptor 2A (Homo sapiens) (UniProt P28223); test: 5-hydroxytryptamine receptor 2A (HTR2A) small molecule antagonists, cell-based qHTS assay (AID 1963586); further: nearly all actives have a fitted effect of over 45% in size
In short: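 Antagonist-mode intracellular calcium assay: DOI (4 nM) added after 5 min compound pre-incubation at room temperature to dye-loaded HTR2A-CHO cells. Fluorescence followed for 3 min, sampled every second.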

[12] = molecular target: 5-hydroxytryptamine receptor 2A (Homo sapiens) (UniProt P28223); test: 5-hydroxytryptamine receptor 2A (HTR2A) small molecule agonists, cell-based qHTS assay (AID 1963587); further: nearly all actives have a fitted effect of over 30% in size
In short: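 HTR2A-CHO cells, plated 18 h at 37 C/5% CO2, dye-loaded 1 h at 37 C; compounds in DMSO added by pin tool (agonist mode). Intracellular calcium flux read as kinetic fluorescence on FDSS over 2 min at 1 s intervals.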

[13] = molecular target: Muscarinic acetylcholine receptor M1 (Homo sapiens) (UniProt P11229); test: Cholinergic receptor muscarinic 1 (CHRM1) small molecule agonists, cell-based qHTS assay (AID 1963589); further: nearly all actives have a fitted effect of over 35% in size
In short: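 Measures agonist-induced intracellular calcium rise. Stable human CHRM1 CHO line, 1 h dye load at 37 C, compounds from DMSO, kinetic fluorescence read.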

[14] = cAMP Responsive Elements (CRE) small molecule agonists, cell-based qHTS assay (AID 1963590)
In short: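 A CRE-responsive beta-lactamase reporter in HEK 293T cells was used. Treatment ran 3 h at 37 C; detection used LiveBLAzer B/G FRET substrate for 2 h at room temperature.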

[15] = cAMP Responsive Elements (CRE) small molecule antagonists, cell-based qHTS assay (AID 1963591; active means well fitted inhibition curve with a large enough effect in the signal ratio in the repeat runs, not every such curve was filed as active; the % refers to the signal ratio)
In short: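 HEK293T cells carrying a CRE-driven beta-lactamase reporter receive compound and NKH477 (0.25 uM final) for 3 h. Fluorescence from LiveBLAzer B/G FRET substrate is read after 2 h at room temperature.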

[16] = molecular target: Beta-2 adrenergic receptor (Homo sapiens) (UniProt P07550); test: Adrenergic beta2 receptor (ADRB2) small molecule antagonists, cell-based qHTS assay (AID 1963592); further: series mostly up to about 92 µM; nearly all actives have a fitted effect of over 50% in size
In short: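 Cells (CHO, stable ADRB2 overexpression) incubated 18-20hr at 37C; compounds added from DMSO; agonist mix (1nM isoproterenol, 100uM IBMX, 25uM Ro-20-1724) added; 0.5hr RT; d2-cAMP and anti-cAMP-cryptate added; 1hr RT; 665/615 nm read.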

[17] = molecular target: D(2) dopamine receptor (Homo sapiens) (UniProt P14416); test: Dopamine D2 receptor (DRD2) small molecule antagonists, cell-based qHTS assay (AID 1963595; active means well fitted inhibition curve with a large enough effect in the signal ratio in the repeat runs, with a control signal flat; the % refers to the signal ratio)
In short: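 Antagonist mode in DRD2-HEK293 cells: after compound addition with 0.1 mM Ro20-1724, cells received quinpirole (12 nM) and NKH477 (200 nM) for 30 min at room temperature; HTRF cAMP read after 1 h detection.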

[18] = molecular target: Muscarinic acetylcholine receptor M1 (Homo sapiens) (UniProt P11229); test: Cholinergic receptor muscarinic 1 (CHRM1) small molecule antagonists, cell-based qHTS assay (AID 1963588); further: nearly all actives have a fitted effect of over 40% in size
In short: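 CHRM1-CHO calcium-flux assay, antagonist mode. Cells were seeded 18 h, dye-loaded 1 h at 37 C and given compound for 5 min at RT, then acetylcholine was added at 50nM. FDSS fluorescence was read 3 min; 15 concentrations, three runs.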

[19] = molecular target: D(2) dopamine receptor (Homo sapiens) (UniProt P14416); test: Dopamine D2 receptor (DRD2) small molecule agonists, cell-based qHTS assay (AID 1963594); further: nearly all actives have a fitted effect of over 35% in size
In short: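 HEK293 cells stably expressing DRD2 were cultured 24 h at 37 C, then given Ro20-1724 (0.1 mM final) and compounds for 10 min at room temperature. NKH477 (200nM) was then added for 30 min. cAMP was read by HTRF.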

[20] = p53 small molecule agonists, cell-based qHTS assay with human liver microsomes: qHTS cell viability counter screen (AID 1963579); further: nearly all actives have a fitted effect of over 45% in size
In short: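 p53RE-bla cells, 4,000/well, dosed 5 hours after plating, with human liver microsomes (0.5 mg/mL final) plus NADPH (0.5 mg/mL final), 16 hours at 37 C. Viability read as CellTiter-Glo luminescence after 30 min at room temperature.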
On the % scale 0 is the no-effect control and ±100 the full control effect.

Sequence of Muscarinic acetylcholine receptor M1 (Homo sapiens) (P11229 whole entry, looked up): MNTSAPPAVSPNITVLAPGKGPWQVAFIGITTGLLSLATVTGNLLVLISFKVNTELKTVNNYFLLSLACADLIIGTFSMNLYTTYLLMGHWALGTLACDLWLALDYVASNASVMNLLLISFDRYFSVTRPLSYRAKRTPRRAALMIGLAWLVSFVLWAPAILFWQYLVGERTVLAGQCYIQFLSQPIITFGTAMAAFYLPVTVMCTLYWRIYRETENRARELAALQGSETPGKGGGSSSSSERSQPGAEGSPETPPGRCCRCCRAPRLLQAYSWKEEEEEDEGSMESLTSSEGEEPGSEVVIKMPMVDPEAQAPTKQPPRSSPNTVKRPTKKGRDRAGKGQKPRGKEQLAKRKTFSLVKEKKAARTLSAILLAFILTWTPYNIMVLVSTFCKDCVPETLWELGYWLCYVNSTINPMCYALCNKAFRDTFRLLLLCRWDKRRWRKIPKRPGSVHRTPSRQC
Sequence of 5-hydroxytryptamine receptor 2A (Homo sapiens) (P28223 whole entry, looked up): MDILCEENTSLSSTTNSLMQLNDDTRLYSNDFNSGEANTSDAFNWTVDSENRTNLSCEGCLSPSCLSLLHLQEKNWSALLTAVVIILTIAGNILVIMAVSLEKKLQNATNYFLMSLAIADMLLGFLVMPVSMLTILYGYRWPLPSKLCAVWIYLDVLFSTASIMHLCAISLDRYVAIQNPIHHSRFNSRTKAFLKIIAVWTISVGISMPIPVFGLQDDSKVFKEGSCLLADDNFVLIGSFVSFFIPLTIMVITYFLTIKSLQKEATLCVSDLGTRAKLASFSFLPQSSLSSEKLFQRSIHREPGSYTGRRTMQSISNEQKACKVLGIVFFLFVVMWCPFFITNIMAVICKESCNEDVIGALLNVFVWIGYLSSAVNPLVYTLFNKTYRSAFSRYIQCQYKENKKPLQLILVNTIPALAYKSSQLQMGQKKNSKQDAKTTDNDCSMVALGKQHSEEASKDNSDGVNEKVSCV
Sequence of Beta-2 adrenergic receptor (Homo sapiens) (P07550 whole entry, looked up): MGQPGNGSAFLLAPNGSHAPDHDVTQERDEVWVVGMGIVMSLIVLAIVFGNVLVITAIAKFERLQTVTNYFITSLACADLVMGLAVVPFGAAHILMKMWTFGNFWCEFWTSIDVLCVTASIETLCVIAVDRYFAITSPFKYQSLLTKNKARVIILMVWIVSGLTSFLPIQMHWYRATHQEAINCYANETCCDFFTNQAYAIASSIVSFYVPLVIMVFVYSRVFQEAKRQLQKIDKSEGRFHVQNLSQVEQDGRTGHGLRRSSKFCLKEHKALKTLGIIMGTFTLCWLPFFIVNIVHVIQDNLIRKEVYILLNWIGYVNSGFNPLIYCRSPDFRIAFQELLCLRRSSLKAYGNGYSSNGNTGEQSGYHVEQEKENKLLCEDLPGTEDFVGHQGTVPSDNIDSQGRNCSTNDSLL
Sequence of KiSS-1 receptor (Homo sapiens) (Q969F8 whole entry, looked up): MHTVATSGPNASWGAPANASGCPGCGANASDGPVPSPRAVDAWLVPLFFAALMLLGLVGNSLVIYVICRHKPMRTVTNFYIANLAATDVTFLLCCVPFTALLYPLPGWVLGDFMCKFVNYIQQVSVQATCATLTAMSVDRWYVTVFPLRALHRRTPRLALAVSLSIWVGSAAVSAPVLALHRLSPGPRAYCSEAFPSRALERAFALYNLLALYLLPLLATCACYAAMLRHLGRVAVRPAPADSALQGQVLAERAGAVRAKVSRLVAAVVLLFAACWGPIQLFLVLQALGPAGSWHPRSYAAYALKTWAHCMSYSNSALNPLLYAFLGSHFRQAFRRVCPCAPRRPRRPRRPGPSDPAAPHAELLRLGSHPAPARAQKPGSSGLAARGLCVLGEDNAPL
Sequence of Gonadotropin-releasing hormone receptor (Homo sapiens) (P30968 whole entry, looked up): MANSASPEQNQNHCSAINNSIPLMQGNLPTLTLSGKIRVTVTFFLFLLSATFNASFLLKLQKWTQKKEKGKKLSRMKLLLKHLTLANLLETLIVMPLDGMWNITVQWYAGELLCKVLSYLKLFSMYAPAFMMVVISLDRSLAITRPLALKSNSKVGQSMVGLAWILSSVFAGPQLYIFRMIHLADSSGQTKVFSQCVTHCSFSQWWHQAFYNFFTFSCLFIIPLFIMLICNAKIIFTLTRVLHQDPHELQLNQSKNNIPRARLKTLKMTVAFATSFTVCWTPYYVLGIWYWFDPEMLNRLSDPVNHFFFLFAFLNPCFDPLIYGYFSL
Sequence of D(2) dopamine receptor (Homo sapiens) (P14416 whole entry, looked up): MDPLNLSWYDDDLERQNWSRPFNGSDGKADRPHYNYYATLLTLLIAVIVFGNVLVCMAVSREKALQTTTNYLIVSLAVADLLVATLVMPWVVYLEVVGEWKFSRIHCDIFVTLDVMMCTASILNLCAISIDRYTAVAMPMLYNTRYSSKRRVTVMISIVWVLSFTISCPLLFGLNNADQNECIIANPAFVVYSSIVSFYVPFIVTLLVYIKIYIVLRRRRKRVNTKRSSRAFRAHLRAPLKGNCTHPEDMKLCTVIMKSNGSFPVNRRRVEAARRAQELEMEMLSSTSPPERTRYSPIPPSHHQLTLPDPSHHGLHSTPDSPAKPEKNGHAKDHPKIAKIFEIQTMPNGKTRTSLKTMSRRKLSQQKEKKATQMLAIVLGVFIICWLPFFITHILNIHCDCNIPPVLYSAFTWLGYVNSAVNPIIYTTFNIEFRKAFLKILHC

COc1ccc2c(c1OC)C(=O)O[C@H]2[C@@H]1c2cc3c(cc2CCN1C)OCO3
inactive: Potency [1] | Potency [2] | Potency [3] | Potency [4] | Potency [5] | Potency [6] | Potency [7] | Potency [8] | Potency [9] | Potency [10] | Potency [11] | Potency [12] | Potency [13] | Potency [14] | Potency [15] | Potency [16] | Potency [17]

O=C(CCl)Nc1ccccc1
inactive: Potency [3] | Potency [4] | Potency [5] | Potency [6] | Potency [7] | Potency [8] | Potency [9] | Potency [11] | Potency [12] | Potency [18] | Potency [13] | Potency [15] | Potency [16] | Potency [19] | Potency [17]
active: Potency [1] 21.7 µM | Potency [2] 15.4 µM

Oc1cc(Cl)cc(Cl)c1
inactive: Potency [1] | Potency [2] | Potency [3] | Potency [4] | Potency [5] | Potency [6] | Potency [7] | Potency [8] | Potency [9] | Potency [10] | Potency [11] | Potency [12] | Potency [18] | Potency [13] | Potency [15] | Potency [16] | Potency [19] | Potency [17]

CCC[N+](CCC)(CCC)CCC
inactive: Potency [1] | Potency [2] | Potency [3] | Potency [4] | Potency [5] | Potency [6] | Potency [7] | Potency [20] | Potency [9] | Potency [10] | Potency [11] | Potency [12] | Potency [18] | Potency [13] | Potency [15] | Potency [16] | Potency [19] | Potency [17]

CC[N+]1(C)CCCC(OC(=O)C(O)(c2ccccc2)c2ccccc2)C1 (configuration not stated)
inactive: Potency [1] | Potency [2] | Potency [3] | Potency [4] | Potency [5] | Potency [6] | Potency [7] | Potency [20] | Potency [9] | Potency [10] | Potency [11] | Potency [13] | Potency [14] | Potency [15] | Potency [16] | Potency [19] | Potency [17]

N#CSCc1ccccc1
inactive: Potency [1] | Potency [3] | Potency [4] | Potency [5] | Potency [6] | Potency [7] | Potency [20] | Potency [9] | Potency [11] | Potency [12] | Potency [18] | Potency [13] | Potency [14] | Potency [16] | Potency [19] | Potency [17]
active: Potency [2] 68.9 µM

CCCCCCCCCCCCN=C(N)N
inactive: activity change, negative = cytotoxicity [1] -1.49% [at 3.27 µM] | activity, positive = activation [2] -21.7% [at 3.27 µM] | activity change [3] 1.72% [at 2.04 µM, hits give high values] | activation [4] 1.8% [at 2.72 µM] | activation [5] 0.159% [at 2.04 µM] | activation [6] 0.2% [at 2.33 µM] | activation [7] 0.708% [at 2.33 µM] | activity change, negative = cytotoxicity [20] -3.65% [at 2.33 µM] | activity change, negative = cytotoxicity [9] 10.9% [at 2.33 µM] | activation [10] -3.75% [at 2.33 µM] | activation [12] -1.31% [at 2.65 µM] | activity, negative = inhibition [18] 8.27% [at 2.17 µM] | activation [14] -0.694% [at 3.27 µM] | activity change, negative = inhibition [15] 1.77% [at 3.27 µM] | activity change, negative = inhibition [16] -9.86% [at 3.27 µM] | activation [19] -4% [at 3.27 µM] | activity change, negative = inhibition [17] -0.313% [at 3.28 µM]

COc1ccc2c(c1OC)CN1CCc3cc4c(cc3C1C2)OCO4 (configuration not stated)
inactive: Potency [1] | Potency [2] | Potency [3] | Potency [4] | Potency [5] | Potency [6] | Potency [7] | Potency [20] | Potency [9] | Potency [10] | Potency [11] | Potency [12] | Potency [18] | Potency [13] | Potency [15] | Potency [17]
